Measured values as given in PubChem BioAssay AID652016 (National Center for Advancing Translational Sciences (NCATS), 2013).
Results filed as inconclusive are left out. Activity calls are given as the source filed them. Calls follow the shape of the dose curve; as a rule, active = well fitted inhibition curve with a large enough effect; inconclusive = small, poorly fitted or top-dose-only effect; inactive = flat fitted curve, though single readings scatter.

target: Luciferin 4-monooxygenase (Photinus pyralis) (UniProt P08659); experiment: qHTS Assay for Inhibitors of Firefly Luciferase from the GSK Published Protein Kinase Inhibitor Set; details: purified firefly luciferase, luminescence inhibition; series mostly up to 57.5 µM; activity change, negative = inhibition: at the top concentration
Method in brief: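 Enzyme-level luminescence assay: compounds titrated (about 60uM down to 300pM) into substrate buffer (10uM ATP, 10uM D-luciferin, pH 7.5 Tris acetate with Mg, Tween-20, BSA), then 10nM firefly luciferase added; read after ~5 min.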
% is scaled to controls: 0 for no effect and ±100 for the full control effect; potency is read from the fitted curve at half-maximal effect.

Luciferin 4-monooxygenase (Photinus pyralis), sequence (P08659 whole entry, looked up): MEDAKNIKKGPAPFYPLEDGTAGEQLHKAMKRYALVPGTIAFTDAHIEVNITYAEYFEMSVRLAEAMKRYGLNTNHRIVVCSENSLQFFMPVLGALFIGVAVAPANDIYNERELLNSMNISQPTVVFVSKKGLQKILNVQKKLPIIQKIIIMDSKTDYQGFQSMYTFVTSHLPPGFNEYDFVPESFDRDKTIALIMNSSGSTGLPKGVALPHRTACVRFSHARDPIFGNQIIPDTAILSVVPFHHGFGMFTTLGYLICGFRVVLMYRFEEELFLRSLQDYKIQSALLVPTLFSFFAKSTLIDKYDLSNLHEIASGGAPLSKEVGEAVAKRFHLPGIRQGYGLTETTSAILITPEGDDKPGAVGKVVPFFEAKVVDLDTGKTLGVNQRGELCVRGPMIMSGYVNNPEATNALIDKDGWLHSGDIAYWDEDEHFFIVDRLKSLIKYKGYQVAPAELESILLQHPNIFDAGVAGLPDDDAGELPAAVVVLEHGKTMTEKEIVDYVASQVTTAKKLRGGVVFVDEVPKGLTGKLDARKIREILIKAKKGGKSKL

Compound | activity change, negative = inhibition | Potency
NCc1ccc(-c2nc(-c3ccc(Cl)c(O)c3)c(-c3ccncc3)[nH]2)cc1 | -11.5% (inactive) | 
CCOc1nccc2c1nc(-c1nonc1N)n2CC | 14.4% (inactive) | 
CNC(=O)c1cncc(C=Cc2ccccc2Cl)c1 |  | 9.19 µM (active)
COc1cc(C)c(N(C)C(=O)CN(C)C)cc1Nc1nc(Nc2cccc(F)c2C(N)=O)c2cc[nH]c2n1 | -2.27% (inactive) | 
Nc1nc(-c2cccc(Cl)c2)c(-c2ccc3ncccc3n2)s1 | 2.24% (inactive) | 
CCn1c(-c2nonc2N)nc2ccc(F)cc21 | 12.3% (inactive) | 
Cc1nnc(-c2cccc(-c3ccc(C(=O)NCC4CC4)cc3)c2)o1 | -8% (inactive) | 
CS(=O)(=O)Nc1ccc(-c2cc(-c3ccccc3)cc(C(N)=O)c2N)cc1 | 24.7% (inactive) | 
CCOc1ccc2c(-c3ccnc(Nc4cccc(C(F)(F)F)c4)n3)cnn2n1 | 11.5% (inactive) | 
NC(=O)Cc1ccccc1Oc1nccc(-c2c(-c3ccc(F)cc3)ncn2C2CCNCC2)n1 | 0.77% (inactive) | 
CCN(CC)Cc1ccc(Nc2nccc(-c3cnn4ncccc34)n2)cc1 | -7.2% (inactive) | 
Nc1nonc1-c1nc2cnccc2n1C1CC1 | 5.21% (inactive) | 
CCc1nccc2c1nc(-c1nonc1N)n2CC | 4.72% (inactive) | 
Cn1cc(C=C2C(=O)Nc3cccnc32)c2ccccc21 |  | 14.6 µM (active)
CCNC(=O)OC1CNC(C#Cc2cc3ncnc(Nc4ccc(OCc5cccc(F)c5)c(Cl)c4)c3s2)C1 (stereo not drawn) | -14.8% (inactive) | 
O=C(Nc1n[nH]c2nc(-c3ccco3)ccc12)C1CC1 | -2.36% (inactive) | 
COc1cc2ncn(-c3cc(OCc4ccccc4C(F)(F)F)c(C(N)=O)s3)c2cc1OC | -6.98% (inactive) | 

Compound | activity change, negative = inhibition | Potency
O=C1NC(=O)C(c2ccc(Cl)cc2)=C1Nc1ccc(Cl)c(C(=O)O)c1 | -1.4% (inactive) | 
COc1cc2ncnc(Nc3ccc(C)c(O)c3)c2cc1OC | 1.88% (inactive) | 
COc1cc(Nc2nccc(-c3cnn4ncccc34)n2)cc(OC)c1 | -15.6% (inactive) | 
c1ccc(-c2nc3n(c2-c2ccc4c(c2)OCO4)CCC3)nc1 | -4.35% (inactive) | 
CCn1c(-c2nonc2N)nc2c(C#CC(C)(C)O)nc(CN3CCCC3)cc21 | 9.71% (inactive) | 
Cc1cccc2c(N=Nc3ccc(S(N)(=O)=O)cc3)c(O)[nH]c12 | -17.8% (inactive) | 
COC(=O)c1cncc(C=Cc2c(C)cc(O)cc2C)c1 | -5.74% (inactive) | 
CN(c1ccc(NC(=O)Nc2c(Cl)cccc2Cl)cc1)c1ccnc(Nc2cccc(CS(C)(=O)=O)c2)n1 |  | 0.58 µM (active)
COc1ccc(-c2cc3c(N)ncnc3o2)cc1 |  | 6.51 µM (active)
O=C1Nc2ccc(I)cc2C1=Cc1cc(Br)c(O)c(Br)c1 | -3.81% (inactive) | 
Nc1nc(-c2ccc(F)cc2)c(-c2ccc3ncccc3n2)s1 | 10.4% (inactive) | 
NC(=O)CCc1ccccc1Oc1nccc(-c2c(-c3ccc(F)cc3)ncn2C2CCNCC2)n1 | 11.4% (inactive) | 
COc1cc2ncn(-c3cc(OC(C)c4ccccc4Cl)c(C(N)=O)s3)c2cc1OC (stereo not drawn) |  | inactive
Cc1c2ccc(N(C)c3ccnc(Nc4cccc(S(N)(=O)=O)c4)n3)cc2nn1C |  | 13 µM (active)
C#Cc1cccc(Nc2ncnc3ccc(OCCCCNCCS(C)(=O)=O)cc23)c1 | 7.77% (inactive) | 
COc1ccc(CNC(=O)c2ccc(-c3cc(-c4nnc(C)o4)ccc3C)cc2)cc1 | 8.91% (inactive) | 
